This passage reports outcome and AC50 results from PubChem BioAssay (EPA / NIEHS).

Calls of active or inactive are those of the source. The calls were made as follows: active = hit-call score of the fitted dose curve at least 0.9, where 1 is the maximum; inactive = score below 0.9.

Conditions in all cases: mRNA level, 48 h; actives raise or lower the signal
Read-out in test [1]: adenosine kinase (ADK) gene, ADK (gene 132)
The test can be described thus: LTEA_HepaRG_ADK: Life Technologies and Expression Analysis (LTEA) Assay for adenosine kinase (ADK) gene using HepaRG (AID 2283471). The method, boiled down: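 Read-out is ADK transcript level measured by qRT-PCR and normalised to three housekeeping genes. Cells are human HepaRG, dosed for 48 h at up to 100 uM in 0.5% DMSO. Gain or loss of signal is fitted against DMSO controls.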

Read-out in test [2]: Alpha-fetoprotein (AFP) gene, AFP (gene 174)
The test can be described thus: LTEA_HepaRG_AFP: Life Technologies and Expression Analysis (LTEA) Assay for Alpha-fetoprotein (AFP) gene using HepaRG (AID 2283472). Put shortly:
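AFP transcript measured by TaqMan qRT-PCR with three housekeeping genes for normalization, after 48 h chemical treatment of HepaRG cells (top 100 uM, half-log steps, 0.5% DMSO). Gain or loss fitted against vehicle.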

Read-out in the next test: BCL2L11 (gene 10018)
The test can be described thus: LTEA_HepaRG_BCL2L11: Life Technologies and Expression Analysis (LTEA) Assay for Bcl-2 (BCL2L11) gene using HepaRG (AID 2283473). Put shortly: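 Differentiated human HepaRG cells were exposed 48 h in serum-free induction medium to eight half-log concentrations up to 100 uM in 0.5% DMSO, in duplicate. BCL2L11 mRNA was quantified by TaqMan qRT-PCR, normalized to ACTB, GAPDH and POLR2A; induction or repression fitted versus DMSO.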

Read-out in test [3]: Bcl-2 (BID) gene, BID (gene 637)
The test can be described thus: LTEA_HepaRG_BID: Life Technologies and Expression Analysis (LTEA) Assay for Bcl-2 (BID) gene using HepaRG (AID 2283476). Put shortly: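 Duplicate 48 h treatments of HepaRG cells in serum-free induction medium spanned 100 uM downward in half-log steps, 0.5% DMSO. Transcript change quantified by qRT-PCR against three housekeeping genes, fitted up or down versus DMSO.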

Read-out in a further test: Caspase-3 (Homo sapiens) (UniProt P42574)
The test can be described thus: LTEA_HepaRG_CASP3: Life Technologies and Expression Analysis (LTEA) Assay for cysteine-aspartic acid protease (CASP3) using HepaRG (AID 2283477). Put shortly: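 Differentiated HepaRG cells, plated 48 h, were treated in duplicate in serum-free induction medium for 48 h with eight half-log concentrations up to 100 uM in 0.5% DMSO. CASP3 mRNA measured by qRT-PCR, normalized to ACTB, GAPDH, POLR2A.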

Read-out in test [4]: Cytochrome P450 (CYP24A1), CYP24A1 (gene 1591)
The test can be described thus: LTEA_HepaRG_CYP24A1: Life Technologies and Expression Analysis (LTEA) Assay for Cytochrome P450 (CYP24A1) using HepaRG (AID 2283478). Put shortly: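 HepaRG cells plated 48 h, then exposed in duplicate in serum-free induction medium for 48 h to 8-point half-log series from 100 uM in 0.5% DMSO. CYP24A1 mRNA by Fluidigm qRT-PCR, normalized to ACTB, GAPDH, POLR2A; bidirectional fit versus DMSO.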

Read-out in test [5]: cysteine-aspartic acid protease (CASP8), CASP8 (gene 841)
The test can be described thus: LTEA_HepaRG_CASP8: Life Technologies and Expression Analysis (LTEA) Assay for cysteine-aspartic acid protease (CASP8) using HepaRG (AID 2283480). Put shortly: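 qRT-PCR readout of CASP8 mRNA, normalized to three housekeeping genes, after 48 h chemical exposure of HepaRG cells; 8-point half-log series, top 100 uM, 0.5% DMSO vehicle. Bidirectional curve fitting against DMSO baseline.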

Read-out in test [6]: Cytochrome P450 (CYP2B6), CYP2B6 (gene 1555)
The test can be described thus: LTEA_HepaRG_CYP2B6: Life Technologies and Expression Analysis (LTEA) Assay for Cytochrome P450 (CYP2B6) using HepaRG (AID 2283481). The method, boiled down:
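Differentiated human HepaRG cells in serum-free induction medium, dosed in duplicate for 48 h over 8 half-log concentrations topping at 100 uM (0.5% DMSO). CYP2B6 mRNA measured by TaqMan qRT-PCR, normalized to ACTB, GAPDH, POLR2A; bidirectional fit versus DMSO.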

Read-out in test [7]: Cytochrome P450 2C19 (Homo sapiens) (UniProt P33261)
The test can be described thus: LTEA_HepaRG_CYP2C19: Life Technologies and Expression Analysis (LTEA) Assay for CYP2C19 using HepaRG (AID 2283482). The method, boiled down: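 Differentiated HepaRG cells in serum-free induction medium exposed 48 h in duplicate, 8 concentrations from 100 uM by half-log steps in 0.5% DMSO. CYP2C19 mRNA measured by TaqMan qRT-PCR, normalized to ACTB, GAPDH, POLR2A. Bidirectional fit versus DMSO.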

Read-out in the next test: CYP2C8 (gene 1558)
The test can be described thus: LTEA_HepaRG_CYP2C8: Life Technologies and Expression Analysis (LTEA) Assay for CYP2C8 using HepaRG (AID 2283483). Put shortly:
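HepaRG (human liver line), 48 h chemical exposure, 8-pt half-log series from 100 uM, 0.5% DMSO vehicle. Readout: CYP2C8 transcript by qRT-PCR, housekeeping-normalized. Bidirectional fit vs DMSO baseline.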

Read-out in a further test: CYP2C9 (gene 1559)
The test can be described thus: LTEA_HepaRG_CYP2C9: Life Technologies and Expression Analysis (LTEA) Assay for CYP2C9 using HepaRG (AID 2283484). The method, boiled down:
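HepaRG, 48 h dosing, 8-pt half-log series, top 100 uM, 0.5% DMSO vehicle. Read-out: CYP2C9 transcript by TaqMan qRT-PCR, housekeeping-normalized (ACTB/GAPDH/POLR2A). Gain or loss fitted vs DMSO baseline.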

Read-out in a further test: CYP2E1 (gene 1571)
The test can be described thus: LTEA_HepaRG_CYP2E1: Life Technologies and Expression Analysis (LTEA) Assay for CYP2E1 using HepaRG (AID 2283485). The method, boiled down:
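CYP2E1 transcript measured by Fluidigm qRT-PCR against three housekeeping genes in human HepaRG cells treated 48 h (top 100 uM, half-log steps, 0.5% DMSO vehicle). Gain or loss fitted relative to DMSO baseline.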

Read-out in a further test: CYP4A11 (gene 1579)
The test can be described thus: LTEA_HepaRG_CYP4A11: Life Technologies and Expression Analysis (LTEA) Assay for CYP4A11 using HepaRG (AID 2283486). The method, boiled down:
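Differentiated HepaRG cells, 48 h after plating, exposed in duplicate for 48 h to 8 half-log concentrations up to 100 uM in 0.5% DMSO in serum-free induction medium. CYP4A11 mRNA measured by TaqMan qRT-PCR, normalized to ACTB, GAPDH and POLR2A.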

Read-out in test [8]: Cytochrome P450 3A4 (Homo sapiens) (UniProt P08684)
The test can be described thus: LTEA_HepaRG_CYP3A4: Life Technologies and Expression Analysis (LTEA) Assay for CYP3A4 using HepaRG (AID 2283487). The method, boiled down: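 HepaRG, 48 h exposure, 8-pt CRC from 100 uM (half-log), 0.5% DMSO, duplicates; serum-free induction medium. Readout: CYP3A4 mRNA, qRT-PCR, ACTB/GAPDH/POLR2A normalization. Bidirectional fit vs DMSO.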

Read-out in test [9]: DNA damage-inducible transcript 3 (DDIT3), DDIT3 (gene 1649)
The test can be described thus: LTEA_HepaRG_DDIT3: Life Technologies and Expression Analysis (LTEA) Assay for DNA damage-inducible transcript 3 (DDIT3) using HepaRG (AID 2283488). Put shortly: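 DDIT3 transcript was quantified by qRT-PCR with ACTB/GAPDH/POLR2A normalization after 48 h chemical treatment of differentiated HepaRG cells in 0.5% DMSO. Dosing was eight-point, half-log, top 100 uM, duplicate wells. Curves fitted bidirectionally versus DMSO.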

Read-out in test [10]: Pro-epidermal growth factor (Homo sapiens) (UniProt P01133)
The test can be described thus: LTEA_HepaRG_EGF: Life Technologies and Expression Analysis (LTEA) Assay for Epidermal growth factor (EGF) using HepaRG (AID 2283489). The method, boiled down:
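HepaRG cells (~100,000/well, 48 h pre-culture) exposed in duplicate for 48 h in serum-free induction medium to 8 half-log concentrations up to 100 uM in 0.5% DMSO. EGF mRNA by qRT-PCR, normalized to ACTB/GAPDH/POLR2A; bidirectional fit versus DMSO.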

Read-out in test [11]: Bcl-2 (BAX) gene, BAX (gene 581)
The test can be described thus: LTEA_HepaRG_BAX: Life Technologies and Expression Analysis (LTEA) Assay for Bcl-2 (BAX) gene using HepaRG (AID 2283470). Put shortly: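 Gene expression measured by Fluidigm qRT-PCR with three housekeeping genes for normalisation. HepaRG cells, plated 48 h beforehand, treated 48 h at up to 100 uM (8-point, half-log) in 0.5% DMSO. Bidirectional fitting versus DMSO.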

Read-out in test [12]: Apolipoprotein A-V (APOA5) gene, APOA5 (gene 116519)
The test can be described thus: LTEA_HepaRG_APOA5: Life Technologies and Expression Analysis (LTEA) Assay for Apolipoprotein A-V (APOA5) gene using HepaRG (AID 2283474). The method, boiled down: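 Differentiated HepaRG cells in serum-free induction medium, exposed 48 h in duplicate to eight half-log concentrations topping at 100 uM (0.5% DMSO). APOA5 mRNA by Fluidigm TaqMan qRT-PCR, normalized to ACTB, GAPDH and POLR2A; bidirectional fit versus DMSO.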

Read-out in test [13]: Apoptosis regulator Bcl-2 (Homo sapiens) (UniProt P10415)
The test can be described thus: LTEA_HepaRG_BCL2: Life Technologies and Expression Analysis (LTEA) Assay for Bcl-2 gene using HepaRG (AID 2283475). Put shortly: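 qRT-PCR of BCL2 transcript, normalized to three housekeeping genes (ACTB, GAPDH, POLR2A), after 48 h chemical exposure of HepaRG cells; concentrations top 100 uM with half-log dilutions, 0.5% DMSO vehicle, duplicates; changes up or down fitted relative to vehicle.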

Sequence of Cytochrome P450 3A4 (Homo sapiens) (P08684 whole entry, looked up): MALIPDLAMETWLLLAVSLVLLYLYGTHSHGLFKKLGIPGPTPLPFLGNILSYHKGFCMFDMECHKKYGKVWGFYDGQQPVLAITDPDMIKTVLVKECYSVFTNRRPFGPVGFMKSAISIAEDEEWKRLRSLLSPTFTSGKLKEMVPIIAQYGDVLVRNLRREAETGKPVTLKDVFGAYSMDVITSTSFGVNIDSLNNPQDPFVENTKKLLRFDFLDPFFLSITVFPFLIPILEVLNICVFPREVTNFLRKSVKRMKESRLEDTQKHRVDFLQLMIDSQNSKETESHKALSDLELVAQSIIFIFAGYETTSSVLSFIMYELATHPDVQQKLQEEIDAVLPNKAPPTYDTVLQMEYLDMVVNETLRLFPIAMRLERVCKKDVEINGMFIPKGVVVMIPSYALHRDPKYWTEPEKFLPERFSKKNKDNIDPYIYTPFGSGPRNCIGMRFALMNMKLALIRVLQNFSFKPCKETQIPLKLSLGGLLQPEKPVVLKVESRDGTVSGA
Sequence of Cytochrome P450 2C19 (Homo sapiens) (P33261 whole entry, looked up): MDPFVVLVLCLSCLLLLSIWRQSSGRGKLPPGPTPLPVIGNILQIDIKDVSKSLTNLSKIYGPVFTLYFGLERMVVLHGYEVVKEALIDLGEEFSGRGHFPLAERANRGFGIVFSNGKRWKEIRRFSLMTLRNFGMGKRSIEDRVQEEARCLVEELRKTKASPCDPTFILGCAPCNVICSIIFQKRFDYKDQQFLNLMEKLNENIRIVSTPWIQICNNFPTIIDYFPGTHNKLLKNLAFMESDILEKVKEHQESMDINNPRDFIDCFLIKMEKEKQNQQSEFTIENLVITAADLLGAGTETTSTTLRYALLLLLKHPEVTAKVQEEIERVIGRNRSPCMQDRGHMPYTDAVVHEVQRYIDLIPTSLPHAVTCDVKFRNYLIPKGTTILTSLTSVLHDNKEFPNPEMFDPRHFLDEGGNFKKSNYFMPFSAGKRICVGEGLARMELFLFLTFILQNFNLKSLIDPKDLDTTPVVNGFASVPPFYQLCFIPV
Sequence of Apoptosis regulator Bcl-2 (Homo sapiens) (P10415 whole entry, looked up): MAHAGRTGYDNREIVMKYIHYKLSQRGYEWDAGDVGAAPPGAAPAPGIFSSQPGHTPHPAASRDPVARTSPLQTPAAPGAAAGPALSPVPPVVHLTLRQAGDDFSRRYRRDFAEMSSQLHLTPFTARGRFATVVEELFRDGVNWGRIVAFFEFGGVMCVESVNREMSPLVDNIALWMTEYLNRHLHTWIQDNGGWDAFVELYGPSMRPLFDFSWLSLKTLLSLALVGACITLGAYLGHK
Sequence of Caspase-3 (Homo sapiens) (P42574 whole entry, looked up): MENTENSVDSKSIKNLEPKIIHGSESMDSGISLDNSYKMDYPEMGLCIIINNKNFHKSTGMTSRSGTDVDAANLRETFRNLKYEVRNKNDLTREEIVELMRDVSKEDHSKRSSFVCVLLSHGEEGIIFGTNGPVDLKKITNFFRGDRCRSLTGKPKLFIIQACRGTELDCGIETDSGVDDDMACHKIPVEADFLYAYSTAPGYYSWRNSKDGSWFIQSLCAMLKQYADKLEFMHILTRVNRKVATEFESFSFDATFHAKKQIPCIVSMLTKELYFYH

For the compound `CCCN(CCC)c1c([N+](=O)[O-])cc(C(F)(F)F)cc1[N+](=O)[O-]`, the compound was classed as inactive (in test [1]; in test [2]; in the test with BCL2L11 (gene 10018); in test [3]; in the test with Caspase-3 (Homo sapiens); in test [4]). Moreover, the call (in test [5]; in [7]; in the test with CYP2C8 (gene 1558); in the test with CYP2C9 (gene 1559); in the test with CYP2E1 (gene 1571); with CYP4A11 (gene 1579)) was inactive. Besides, the compound was classed as inactive in test [8], in test [9] and in [10]. Besides, the AC50 in test [6] was 50 µM (active).
Regarding `COc1nn(CSP(=S)(OC)OC)c(=O)s1`, the call (in test [11]; in [1]; in test [2]; with BCL2L11 (gene 10018); in test [12]; in test [3]) was inactive. Moreover, the compound was classed as inactive (in test [4]; in test [5]; in the test with CYP2C8 (gene 1558); in the test with CYP2C9 (gene 1559); with CYP2E1 (gene 1571); with CYP4A11 (gene 1579)). The outcome in test [8], in test [9] and in test [10] was inactive. Moreover, the results for the half-maximal activity concentration (AC50) in test [6] and in [7] were 4.94 µM (active) and 10.6 µM (active), respectively.
Turning to `C#CCN1C(=O)COc2cc(F)c(N3C(=O)C4=C(CCCC4)C3=O)cc21`, the compound was called inactive (in test [1]; in the test with BCL2L11 (gene 10018); in test [13]; in test [3]; in [4]; in test [5]). Also, the call (in the test with CYP2C8 (gene 1558); in the test with CYP2C9 (gene 1559); in [9]; in [10]) was inactive. In addition, the AC50 in [2] is 40.4 µM (active); in test [6], 0.84 µM (active); in [7] it was 6.97 µM (active); in the test with CYP2E1 (gene 1571), 26.1 µM (active); with CYP4A11 (gene 1579), 20.5 µM (active); in test [8] it was 3.65 µM (active).
Turning to `COP(=O)(OC)OC=C(Cl)Cl`, the result (in test [1]; in [2]; with BCL2L11 (gene 10018); in [12]; in test [3]; in [4]) was inactive. Besides, the compound was called inactive (in test [5]; in test [7]; in the test with CYP2C8 (gene 1558); with CYP2C9 (gene 1559); in the test with CYP2E1 (gene 1571); with CYP4A11 (gene 1579)). The result in test [8], in test [9] and in test [10] was inactive. Also, the AC50 in [6] was 6.48 µM (active).
In the case of `CCC(C)Nc1c([N+](=O)[O-])cc(C(C)(C)C)cc1[N+](=O)[O-]` (stereo unspecified), the call (in test [1]; with BCL2L11 (gene 10018); in test [12]; in test [3]; in test [4]; in test [5]) was inactive. In addition, the compound was called inactive (with CYP2C9 (gene 1559); in test [9]). The AC50 was 50 µM (active) in [2]; 3.52 µM (active) in [6]; 12.9 µM (active) in test [7]; 12.6 µM (active) with CYP2C8 (gene 1558); 49.3 µM (active) with CYP2E1 (gene 1571); 50 µM (active) with CYP4A11 (gene 1579). Also, the AC50 is 6.12 µM (active) in test [8] and 10.7 µM (active) in test [10].

Broadly, the AC50 is the concentration at which the activity in the assay is half-maximal.
